# Compound activity from PubChem BioAssay.
# TRHR agonist: qHTS for Small Molecule Agonists and Allosteric Enhancers of Human TRH Receptor: Primary Screen for Agonists | Thyrotropin-releasing hormone receptor (Homo sapiens), P34981 | TRHR cells, calcium flux fluo-8, FDSS agonist mode | activation, % at 2 µM | 0.18% of 360,000 active | AID 493084, 2011; also: 0% is about no effect
#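 Fluo-8-loaded TRHR cells; 10 s baseline, compound added, kinetic Ca2+ fluorescence read 1/s, agonist mode.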
# TRHR enhancer: qHTS for Small Molecule Agonists and Allosteric Enhancers of Human TRH Receptor: Primary Screen for Enhancers; TRHR cells, fluo-8 calcium fluorescence, EC20 TRH enhancement; enhancement, % at 2 µM; 0.66% of 360,000 active; AID 493056, 2011; in the data active = enhancement above about 30%; also: 0% is about no effect
#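 Enhancer read-out: after compound pinning and an initial kinetic agonist-mode read, an EC20 of TRH (10 nM final) was injected and fluo-8 calcium signal (Ex 480/Em 530) followed at 1 s/cycle for 100 cycles in TRHR-expressing cells.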
# D1 ag: Allosteric Agonists of the Human D1 Dopamine Receptor: qHTS; HEK293 T-REx D1 cells, calcium flux, agonist mode; AID 504660, 2011; 1% of 360,000 active; D(1A) dopamine receptor (Homo sapiens), P21728; activation, % at 2 µM; also: 0% is about no effect
# Target sequence (P21728 whole entry, looked up): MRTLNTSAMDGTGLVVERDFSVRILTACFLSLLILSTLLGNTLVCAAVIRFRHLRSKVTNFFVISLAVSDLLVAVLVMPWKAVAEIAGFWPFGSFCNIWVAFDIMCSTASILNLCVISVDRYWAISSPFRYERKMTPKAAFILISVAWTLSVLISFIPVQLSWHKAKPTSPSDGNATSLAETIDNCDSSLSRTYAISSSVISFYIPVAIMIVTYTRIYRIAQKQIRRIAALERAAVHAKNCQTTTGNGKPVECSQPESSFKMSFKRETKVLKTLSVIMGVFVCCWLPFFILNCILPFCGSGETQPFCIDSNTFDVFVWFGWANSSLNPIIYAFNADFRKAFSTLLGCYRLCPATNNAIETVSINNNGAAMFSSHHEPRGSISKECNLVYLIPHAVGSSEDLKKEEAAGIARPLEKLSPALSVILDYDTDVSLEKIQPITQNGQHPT
#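 Agonism was scored from calcium flux recorded over 180 s (1 read/s) after pintool compound addition, following a 10-cycle baseline. Cells were inducible force-coupled HEK293 TREx D1, plated overnight at 30 C and loaded with no-wash calcium dye.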
# D1 antag: Antagonist of Human D 1 Dopamine Receptor: qHTS; AID 504652, 2011; D(1A) dopamine receptor (Homo sapiens), P21728; HEK293 TREx D1 cells, calcium flux, dopamine EC80; active compounds read low; 3.2% of 360,000 active; activity change, negative = inhibition, % at 10 µM; in the data active = activity change below about -30%; also: % is scaled to controls: 0 for no effect and ±100 for the full control effect
#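 Tetracycline-induced HEK293 Trex D1 cells, force-coupled to calcium, dye-loaded; compounds added and read 180 s, then EC80 dopamine added and calcium flux tracked kinetically another 180 s.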
# D1 PAM: Potentiators of Human D1 Dopamine Receptor: qHTS; D(1A) dopamine receptor (Homo sapiens), P21728; 0.036% of 360,000 active; AID 504651, 2011; potentiation, % at 10 µM; HEK293 TREx D1 cells, calcium flux, dopamine EC20 potentiation; in the data active = potentiation above about 30%; also: 0% is about no effect
# Active calls of the source: *; . = no result shown; ! = a repeat was not active. In the library only some 4.6% were active in any assay of this set; here they are far more common. Rule as the data show it, unless noted: active = activation above about 30%; inactive = the rest.
SMILES,TRHR agonist,TRHR enhancer,D1 ag,D1 antag,D1 PAM
CCN(CC)c1ccc2nc3c(=O)n(C)c(=O)n(C)c3nc2c1,68.0*,4.1,144.5*,-17.9,2.5
COc1cc(OC)cc(C(=O)NCCn2ccc3ccccc32)c1,-1.0,-3.2,2.6,-16.4,-4.7
CCOC(=O)c1sc(NC(=O)c2cccc(S(=O)(=O)N(CC)CC)c2)cc1C,4.9,-2.5,1.5,-16.7,-4.6
COc1cccc(-c2cc(C(=O)Nc3cc(OC)c(OC)c(OC)c3)on2)c1,-0.8,6.6,1.9,-6.3,-3.8
CN1CCC(N(C)S(=O)(=O)c2ccc(NC(=O)COc3ccc([N+](=O)[O-])cc3)cc2)CC1,1.9,-3.3,34.4*,-3.6,-8.4
COc1ccc(S(=O)(=O)NC2CCc3ccccc32)cc1OC (stereo not given),0.2,-0.4,10.8,-37.2*,-5.2
COc1cccc(CNS(=O)(=O)c2cc3[nH]c(=O)c(=O)[nH]c3cc2C)c1,0.3,31.3*,1.9,1.3,6.9
CCOc1cc(CNCc2cccs2)ccc1OCC(=O)NC(C)(C)C,1.1,2.3,16.2,-6.8,-2.5
Cc1ccc(-c2cc(C(=O)Nc3cc(C)ccc3C)[nH]n2)c(O)c1,0.8,7.3,-0.9,-36.9*,-8.6
O=C(Nc1nc2n(n1)C(c1ccccc1)C=C(c1ccc(Cl)cc1)N2)c1ccco1 (stereo not given),22.4,-1.5,47.3*,-1.3,-1.4
Cc1ccc(C)c(-c2nnc(NC(=O)c3ccc4c(c3)OCCO4)o2)c1,-0.2,-3.6,8.4,-37.3*,-1.9
CCOc1ccc(NC(=O)C(NC(=O)C2CCC(C)CC2)C(C)C)cc1 (stereo not given),-0.2,0.9,-1.7,-1.2,-1.3
Cc1nn(-c2cccc(C(F)(F)F)c2)c(=O)c2ccccc12,-0.2,-1.9,0.3,6.1,-6.3
CCOC(CCNC(=O)c1cc(-c2cccs2)nc2ccccc12)OCC,0.0,0.2,1.3,-6.8,8.0
O=C(c1cccc(N2C(=O)c3ccccc3C2=O)c1)N1CCCCCC1,-0.8,-1.3,1.0,-0.5,-1.9
CCSc1nnc2n(N)c(=O)c3ccccc3n12,0.1,-5.3,2.4,-85.4*,-9.3
CC1=NN(C(=O)c2ccccc2-n2cccc2)C(O)(C(F)(F)F)C1 (stereo not given),-0.1,5.8,0.8,-50.4*,-6.5
CCN(Cc1ccccc1)C(=O)COC(=O)Cc1c[nH]c2ccccc12,0.0,-3.3,1.2,-26.6,-4.3
COc1ccc(N2C(S)=C(C#N)C(=O)NC2c2ccc(OC)c(OC)c2)cc1 (stereo not given),0.2,30.1*,1.3,5.3,-3.7
CC(C)[C@H](NC(=O)OCc1ccccc1)C(=O)OCC(=O)NCCc1ccccc1,2.3,-5.4,3.9,-14.0,5.1
O=C(Nc1ccc(Oc2cccc(C(F)(F)F)c2)nc1)c1ccccc1,4.3,1.9,15.3,-22.2,-2.3
COc1cccc(NC(=O)c2sc3nc(C)c(C(=O)Nc4ccc(C)cc4C)c(-c4ccccc4Cl)c3c2N)c1,1.1,-2.3,9.9,-30.7*,-0.4
c1ccc(CSc2nnc(-c3ccccn3)n2-c2ccccc2)cc1,0.2,3.7,5.4,2.2,-0.3
Cc1cc(/C=N/NC(=O)c2cccs2)c(C)n1-c1ccccc1,-0.2,-3.3,1.2,-39.0*,-3.1
COc1ccc(OC)c(Nc2cc(C)nc3ccccc23)c1,-0.2,10.9,1.4,-4.8,-4.0
SMILES,TRHR agonist,TRHR enhancer,D1 ag,D1 antag,D1 PAM
COCCNC(=O)c1ccc2snnc2c1,-0.3,-0.9,2.5,2.6,4.2
CC(C)Cn1c(CN2C(=O)c3ccccc3C2=O)nc2ccccc2c1=O,0.3,30.0*,0.5,-1.8,-2.3
CC(C)c1cc(C(=O)Nc2cccc(Cl)c2)no1,1.2,6.5,4.4,-10.9,-4.0
CC(=O)Nc1cccc(C(=O)OCC(=O)NC(=O)c2ccccc2)c1,0.0,10.5,6.4,-3.7,0.5
COc1ccc(-c2[nH]c(-c3ccc(Cl)cc3)nc2SCC(=O)Nc2nccs2)cc1,0.0,-8.4,0.4,-31.7*,-5.5
COc1cccc(CNC(=O)C2CCN(c3ncnc4c3nc3n4CCCCC3)CC2)c1,-0.8,0.2,0.0,4.6,-3.4
CC(=O)c1cccc(NC(=O)CCn2nc(C)c(S(=O)(=O)N(C)C)c2C)c1,0.5,3.1,0.3,-47.1*,-1.0
O=C1c2cccc3cc([N+](=O)[O-])cc(c23)C(=O)N1CCN1CCCC1,0.2,-4.5,1.1,7.3,9.8
O=S(=O)(c1ccc2c(c1)OCCO2)N1CCC(n2cnc3cc(F)ccc32)CC1,0.0,2.9,7.4,-45.9*,-7.6
N=c1c2c(-c3ccccc3)c(-c3ccccc3)n(Cc3ccco3)c2ncn1CCCO,-0.6,5.4,45.3*,0.0,1.5
C/C(=N/n1cnnc1)c1cccnc1,0.5,1.8,1.9,-5.5,-0.6
CCn1cnc2c(NCc3cccnc3)nc(C#N)nc21,2.3,4.5,3.5,-29.9,-9.2
Cc1cccc(C(=O)NC(=S)Nc2ccccc2C(F)(F)F)c1,-0.3,31.6*,7.9,7.4,-3.5
CC(C)(C)c1ccc(-c2nc(C#N)c(NCCCn3ccnc3)o2)cc1,0.3,2.8,36.4*,-5.1,-4.8
CCOC(=O)N1CCN(C(=O)c2cccc(NC(=O)c3ccco3)c2)CC1,0.9,-2.5,2.8,-63.1*,-6.8
CC(=O)Nc1ccc(S(=O)(=O)N(C)CC(=O)N(C)Cc2sccc2C)cc1,0.0,0.8,1.3,-32.0*,-9.2
O=C1CC(c2ccc(S(=O)(=O)NC3CC3)cc2)CN1 (stereo not given),0.7,-3.9,1.4,-13.7,-1.3
CCc1ccc(-c2csc(NC(=O)COC(=O)CCc3nc4ccccc4s3)n2)cc1,-0.4,-7.7,-0.2,2.7,-9.4
O=C(NCc1c(Cl)cccc1Cl)c1ccc2nnsc2c1,-0.7,-2.8,1.2,-43.9*,-2.5
COc1ccc(NC(=O)Cc2c(C(=O)O)n(C)c3ccccc23)cc1OC,0.3,4.7,1.9,18.4,-5.2
CC(C)c1ccc(C2=CC(c3ccc(C(C)C)cc3)n3nnnc3N2)cc1 (stereo not given),0.2,-3.6,3.7,17.3,2.4
